Screens (PubChem)
Rtt109 HAT inh – C. albicans Rtt109 histone acetyltransferase inhibition | inhibition, % at 34.9 µM | Q5AAJ8 | purified Rtt109/Vps75, ThioGlo CoA-SH fluorescence, 4 h | AID 540336 | hit rate 0.16% among 330,000;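 active = inhibition of at least 50% in every replicate; inconclusive = best replicate reaches 50% inhibition but some replicates fall short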
Target sequence (Q5AAJ8 whole entry, looked up): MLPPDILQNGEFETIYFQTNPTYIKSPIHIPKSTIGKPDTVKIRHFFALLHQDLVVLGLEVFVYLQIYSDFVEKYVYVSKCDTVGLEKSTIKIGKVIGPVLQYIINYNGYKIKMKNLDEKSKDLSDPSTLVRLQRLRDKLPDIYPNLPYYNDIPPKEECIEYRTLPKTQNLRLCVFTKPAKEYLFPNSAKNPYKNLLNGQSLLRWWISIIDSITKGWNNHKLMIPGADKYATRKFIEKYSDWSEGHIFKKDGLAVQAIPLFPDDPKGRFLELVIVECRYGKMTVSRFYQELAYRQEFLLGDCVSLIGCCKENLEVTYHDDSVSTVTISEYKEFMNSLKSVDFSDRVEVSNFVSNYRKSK
MITF act – increases MITF-driven TRPM1 promoter luciferase signal; SK-MEL-5 TRPM1-promoter luciferase, 24 h; % of positive control, neutral wells = 0; activation, % at 12.5 µM; hit rate 0.75% among 300,000;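 active = mean activation of at least 80% with every replicate also reaching 80%; inconclusive = mean reaches 80% but some replicate falls short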;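 also: 0% = neutral control wells and 100% = parthenolide positive control wells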
Statin myotox sup – protects C2C12 myotubes from simvastatin toxicity | ATP luminescence, 48 h; scaled: DMSO 0, geranylgeraniol control 100 | rescue of ATP level, % at 7.49 µM | hit rate 0.78% among 330,000 | AID 602340;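 active = mean ATP rescue above about 67%, or every replicate alone reaching that limit, limit read from the data, passing the limit was not always enough; inconclusive = no clear call, values can overlap the other calls; inactive = mean under the limit and some replicate under it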;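 also: myotubes were challenged with 10 µM simvastatin during compound exposure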
esBAF inh – blocks esBAF chromatin remodeling in mouse ES cells; Bmi1-luciferase knock-in reporter, 24 h; 100% = twice the neutral-well signal; reporter increase, % at 12.5 µM; hit rate 2% among 350,000; AID 602393; in the data active = activation above about 40%; inconclusive = no clear call, values can overlap the other calls;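 also: 0% = median of the plate's neutral control wells and 100% = double that signal; a rise in the Bmi1 reporter signal indicates esBAF inhibition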
Wnt act – Wnt/beta-catenin pathway activation; hit rate 1.2% among 300,000; AID 743398; activation, % at 9.35 µM; Wnt/beta-catenin reporter cell assay, activator, plate reader; in the data active = activation above about 30%, passing the limit was not always enough; inconclusive = no clear call, values can overlap the other calls;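 also: 0% = neutral control wells and 100% = positive control wells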
Starred values were filed as active, the others as inactive; ? = inconclusive; nt = no result given. An excerpt weighted towards active compounds, which were near 3.1% of everything screened.

SMILES	Rtt109 HAT inh	MITF act	Statin myotox sup	esBAF inh	Wnt act
COC(=O)c1ccsc1NC(=O)CCc1ccccc1	-4.6	34.1	8.0	48.1*	18.1
Cc1noc(C)c1S(=O)(=O)Nc1ccc2c(c1)C(=O)N([C@@H](C)CO)C[C@@H](C)[C@@H](CN(C)Cc1ccccc1)OCCCC[C@@H](C)O2	nt	nt	nt	7.2	nt
COC(=O)c1ccc(COC(=O)c2ccc(C)c(S(=O)(=O)N3CCCCC3)c2)cc1	6.8	96.2*	-5.0	42.7*	9.2
Cc1ccc(Cn2c(=O)c3c(nc4n3CCCN4Cc3ccccc3)n(C)c2=O)cc1	5.9	-6.4	14.4	-1.3	-3.9
CN(CCC1CCCCO1)C(=O)CCc1nnc(C2CCCCC2)o1 (configuration not stated)	11.2	38.1	6.1	54.8*	21.0
Oc1ccccc1OCc1nc2ccccc2s1	8.4	74.3	6.3	40.9*	nt
O=c1ccn(Cc2ccccc2)c2ccccc12	0.3	2.1	22.1	1.7	-2.2
O=C(O)c1ccc(N/C(=N\S(=O)(=O)c2ccc(Cl)cc2)c2ccccc2)cc1	-8.0	-6.5	16.2	0.5	3.2
O=C(N/N=C/c1ccc(N2CCOCC2)cc1)c1cccs1	3.8	43.0	4.0	8.1	55.6*
O=C(CCSc1ccccn1)Nc1ccc(Br)cc1	14.4	58.4	nt	nt	61.7*
CC(=O)c1ccc2oc3ccccc3c(=O)c2c1	-16.7	80.2*	8.3	44.3*	11.1
Cc1ccc(C(=O)CSc2nnc(C3CC3)n2C2CC2)s1	-3.9	nt	1.4	46.1*	25.1
O=C(/C=C/c1cccs1)Nc1nccs1	-7.1	67.6	nt	nt	8.9
Cc1csc(SCC(=O)Nc2ccc3c(c2)OCCO3)n1	-1.9	44.5	nt	nt	21.5
COc1ccc(NC(=O)N(C)C[C@@H]2Oc3ccc(NC(=O)Cc4cn(C)c5ccccc45)cc3C(=O)N([C@@H](C)CO)C[C@H]2C)cc1	nt	nt	nt	1.6	nt
C[C@H](CO)N1C[C@H](C)[C@@H](CN(C)C(=O)c2cnccn2)Oc2ncc(-c3cccc(C#N)c3)cc2C1=O	nt	nt	4.7	0.0	nt
C[C@H](CO)N1C[C@H](C)[C@@H](CN(C)Cc2ccc3c(c2)OCO3)Oc2ccc(NC(=O)Cc3ccccc3)cc2C1=O	nt	nt	-5.0	3.4	nt
COc1ccc(NC(=O)N(C)C[C@@H]2OCCCC[C@H](C)Oc3ccc(NC(=O)Nc4cccc5ccccc45)cc3C(=O)N([C@H](C)CO)C[C@@H]2C)cc1	nt	nt	nt	11.4	nt
CC(C)c1ccc(NC(=O)c2snc3ccc(Cl)cc23)cc1	5.2	120.1*	-5.1	?	21.8
C[C@@H]1CN([C@H](C)CO)C(=O)c2cccc(NS(=O)(=O)c3cccs3)c2O[C@H]1CN(C)Cc1ccc(-c2ccccc2)cc1	nt	nt	3.3	4.2	nt
C=CCN1CCN(C(c2ccccc2)c2nnnn2CCC(C)C)CC1 (configuration not stated)	5.6	-3.7	70.9*	-0.4	nt
O=C(CSc1nccn(-c2ccc3c(c2)OCCO3)c1=O)Nc1ccccc1	39.8	17.9	11.9	49.3*	4.2
COCCNC(=O)C[C@@H]1CC[C@H](NS(=O)(=O)c2ccc(C)cc2)[C@H](CO)O1	nt	nt	-0.8	3.2	nt
COCCNc1nc2sc3c(c2c(=O)n1Cc1ccco1)CCCCC3	0.7	39.5	-6.3	75.1*	20.0
O=C(Nc1nnc(Cc2ccccc2F)s1)Nc1ccccc1F	19.9	29.0	-1.6	43.6*	5.1
SMILES	Rtt109 HAT inh	MITF act	Statin myotox sup	esBAF inh	Wnt act
CCOc1ccc2nc(NC(=O)C34CC5CC(CC(NC(C)=O)(C5)C3)C4)sc2c1	7.8	66.0	-2.1	57.6*	0.4
O=C(Nc1ccccc1)c1nnsc1S(=O)c1ccc(Cl)cc1 (configuration not stated)	3.6	-28.7	nt	43.8*	-2.6
COc1ccc(-n2cc(C(=O)c3ccccc3O)cn2)cc1	3.7	9.9	nt	nt	-2.1
COCC(C)NC(=O)c1noc2c1CCc1cc(OC)ccc1-2 (configuration not stated)	-2.3	27.5	nt	nt	nt
O=C(NCCSc1ccccc1)c1cncc(Br)c1	-1.0	35.5	10.3	76.1*	nt
O=C(COc1ccc(Cl)cc1[N+](=O)[O-])NC1CCCCC1	8.2	62.2	-5.5	101.3*	0.0
Cc1ccc(C(=O)NCCN2CCOCC2)cc1	-2.0	11.3	17.2	6.3	-1.6
CO[C@H]1CN(C)C(=O)c2cc(NC(=O)NC(C)C)ccc2OC[C@H](C)N(C(=O)C2CCC2)C[C@@H]1C	nt	nt	-1.8	-4.8	nt
C[C@H](CO)N1C[C@H](C)[C@@H](CN(C)C)Oc2cc(C3=CCCCC3)ccc2S1(=O)=O	nt	nt	-25.6	nt	nt
CCC(=O)Nc1nc2cc(OC)ccc2s1	-9.3	nt	-4.4	16.9	59.2*
O=C(Nc1ccccc1C(=O)N1CCOCC1)c1ccc(F)cc1	2.3	-2.5	86.2*	0.1	nt
C[C@@H]1CN([C@@H](C)CO)C(=O)c2cc(NC(=O)C3CCCCC3)ccc2O[C@@H](C)CCCCO[C@@H]1CN(C)C(=O)Nc1cccc2ccccc12	nt	nt	nt	1.1	nt
OC[C@@H]1[C@@H](c2ccc(-c3cccc(F)c3)cc2)[C@@H]2CN(CCC(F)(F)F)CCCCN12	nt	nt	10.4	-3.7	nt
CC1(C)CC(=O)C2=C(C1)c1c(ccc3ccccc13)NC2c1ccc(Br)o1 (configuration not stated)	-9.0	-3.3	106.8*	21.8	nt
O=C(C[C@@H]1CC[C@H]2[C@@H](COC[C@@H](O)CN2Cc2ccccc2)O1)N[C@H]1CCN(Cc2ccccc2)C1	nt	nt	-4.4	-1.5	nt
CCOC(=O)c1cnc2c(-c3ccccc3)cnn2c1N	1.6	59.3	-18.3	-14.7	38.4*
CCC(=O)N[C@@H]1C=C[C@H](CC(=O)NCc2cc(F)cc(F)c2)O[C@@H]1CO	nt	nt	-3.6	0.2	nt
C[C@@H]1CCCCO[C@@H](CN(C)C(=O)NC2CCCCC2)[C@@H](C)CN([C@H](C)CO)C(=O)c2cc(NS(=O)(=O)c3ccccc3)ccc2O1	nt	nt	nt	-6.7	nt
COc1ccc(Nc2nc(N)c3ccccc3n2)c(OC)c1	4.8	89.1*	-18.7	-9.6	22.1
COc1cccc(C2C(C#N)=C(N)Oc3cc(C)n(Cc4ccco4)c(=O)c32)c1 (configuration not stated)	4.1	-3.2	142.3*	-0.2	-0.8
Cc1ccc(C(=O)NCCc2ccc(F)cc2)s1	2.1	89.4*	-5.5	16.9	42.5*
O=C(Oc1c(CN2CCOCC2)cc(Cl)c2cccnc12)c1cccs1	6.3	-70.6	-29.2	-10.3	47.1*
COc1ccccc1-c1noc(-c2cccs2)n1	3.5	120.8*	223.5*	54.8*	22.6
CCN1CCN(c2ccc(NC(=O)c3cccc(F)c3)cc2Cl)CC1	-3.4	127.8*	-7.4	33.3	8.5
COCC(=O)Nc1ccc2c(c1)C(=O)N(C)[C@H]1CC[C@@H](CC(=O)NCCc3ccccc3)O[C@H]1CO2	nt	nt	11.0	1.6	nt
CC(C)c1ccc(OCC(=O)N2CCCCCC2)c(Br)c1	1.5	64.1	-19.0	51.3*	43.4*
O=C(N/C(=C/c1ccc(Cl)cc1)c1nc2ccccc2[nH]1)c1ccco1	-3.4	6.8	nt	nt	4.2
CC(C)(C)c1ccc(C(=O)NCCC(=O)N2CCCC2)cc1	4.1	74.6	-8.5	46.8*	25.6
COc1ccccc1S(=O)(=O)N(C)C[C@H]1OCc2ccccc2-c2c(n(C)c3ccccc23)C(=O)N([C@@H](C)CO)C[C@@H]1C	nt	nt	nt	0.3	nt
